Records with an inconclusive call do not appear. Activity calls are given as the source filed them. The call rests on the fitted dose curve; in most records, active means well fitted cell-killing curve with a large enough effect; inconclusive means small, poorly fitted or top-dose-only effect, or effect the other way; inactive means flat fitted curve, though single readings scatter.

One assay relates to Tov-21-G. The assay is described as follows: Primary qHTS to identify gynecologic anti-cancer compounds using libraries of approved drugs and bioactive compounds (AID 1345084). Further: nearly all actives have a fitted effect of over 55% in size. The following applies: Gynecologic cancer cell panel viability, ATPlite luminescence, 48 h; series mostly up to 57.5 µM. In a few lines:
(§1)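 In this quantitative HTS, cell killing is estimated from loss of ATP-dependent luciferase light. Cells see five compound concentrations over a 48 h exposure.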

The subject of the next assay is Tov112D. Described as above. To be noted: Gynecologic cancer cell panel viability, ATPlite luminescence, 48 h; series mostly up to 57.5 µM. The method, boiled down: as §1
Potency means the concentration at half of the fitted maximal effect.

With `Cc1cccc(CC(=O)N2CCc3c2ccc(-c2cn(C)c4ncnc(N)c24)c3F)n1`, the Potency entry with Tov-21-G and in the assay on Tov112D was “inactive” throughout.

Regarding `Cc1csc2c(N[C@@H](C)CN3CCN(S(=O)(=O)c4ccc(Cl)c(Cl)c4)CC3)ncnc12`, the Potency entry in the assay with Tov-21-G and with Tov112D was “inactive” throughout.

For `COc1ccc2nccc(C(=O)CC[C@@H]3CCN(CC#Cc4cc(F)cc(F)c4F)C[C@@H]3C(=O)O)c2c1`, the Potency result in the assay on Tov-21-G and in the assay on Tov112D was “inactive” throughout.

Consider `CC(C)Nc1nc(Nc2ccccc2)nc(-c2ccccc2)n1`, for which the Potency result in the assay with Tov-21-G and with Tov112D was “inactive” each time.

Consider `COc1cc(-c2cn(C3CCc4c(F)cccc4N(CC(F)(F)F)C3=O)nn2)ccc1-n1cnc(C)c1` (configuration not stated), for which the Potency entry with Tov-21-G and with Tov112D was “inactive” in each case.

In the case of `Cc1ccc(NC(=O)c2ccc(CN3CCNCC3)cc2)cc1Nc1nccc(-c2cccnc2)n1`, the Potency in the assay on Tov-21-G and in the assay with Tov112D was 28.2 µM (active) throughout.

On to `COc1cc(/C=C/C(=O)NCCn2c(C(F)(F)F)cc3ccccc32)cc(OC)c1OC`, for which the Potency entry in the assay on Tov-21-G and in the assay on Tov112D was “inactive” throughout.

With `S=C(c1ccc(-c2ccc(Cl)c(Cl)c2)o1)N1CCCCC1`, the Potency entry with Tov-21-G and in the assay with Tov112D was “inactive” throughout.

Consider `COc1cc2ncnc(Nc3cccc(I)c3)c2cc1OC`, for which the Potency entry with Tov-21-G and with Tov112D was “inactive” each time.

As for `Cc1cc(Nc2nc(-c3ccccc3)nc3ccccc23)n[nH]1`, in the assay with Tov-21-G, the Potency is 10 µM (active). For the same compound, in the assay on Tov112D, the Potency result was “inactive”.

In the case of `CC(C)(O)C(=O)N1CCN(c2ccc(C(F)(F)F)c(C3=C(c4c[nH]c5ccccc45)C(=O)NC3=O)c2)CC1`, the Potency result with Tov-21-G and in the assay on Tov112D was “inactive” each time.

With `O=c1cc(N2CCOCC2)nc2c3ccccc3ccn12`, the Potency entry in the assay with Tov-21-G and with Tov112D was “inactive” in each case.

Consider `O=S(=O)(NCc1cccc2ccccc12)c1cc(Cl)c(Oc2cccc(N3CCNCC3)c2)s1`, for which the Potency result in the assay on Tov-21-G and with Tov112D was “inactive” each time.

Consider `C[C@H](Nc1cc2c(-c3ccc4c(c3)OCO4)noc2cn1)c1ccccc1`, for which the Potency result in the assay with Tov-21-G and in the assay on Tov112D was “inactive” each time.

In the case of `COc1cc(C[C@H]2C(=O)OC[C@@H]2Cc2ccc(OC)c(OC)c2)ccc1O`, the Potency entry in the assay with Tov-21-G and in the assay with Tov112D was “inactive” in each case.

Turning to `Fc1ccc(-c2cncc(CN3CCN(c4cccc5c4OCCO5)CC3)c2)cc1`, the Potency result with Tov-21-G and in the assay on Tov112D was “inactive” each time.

For `O=C(N[C@@H]1CCCc2c1cnn2-c1ccc(F)cc1F)c1ccccn1`, the Potency result in the assay on Tov-21-G and in the assay with Tov112D was “inactive” each time.

Turning to `Nc1nc(O)c(C2=C3C(=Nc4ccccc43)C(=O)NCC2)[nH]1`, the Potency result with Tov-21-G and in the assay with Tov112D was “inactive” in each case.

As to `CCCCC1CCC(c2nc(-c3ccncc3)no2)CC1` (configuration not stated), the Potency entry in the assay with Tov-21-G and with Tov112D was “inactive” throughout.

For the compound `CC(C)C[C@@H](C(=O)N[C@@H](Cc1ccc(OCc2ccccc2)cc1)C(=O)NC(C)(C)C)N(C)Cc1ccc(C(C)(C)C)cc1`, the Potency result with Tov-21-G and in the assay on Tov112D was “inactive” throughout.

In the case of `CC(=O)CC(=O)Nc1ccc(Cl)c(C(F)(F)F)c1`, the Potency entry in the assay on Tov-21-G and with Tov112D was “inactive” each time.

As for `C=C1CC2[C@@]3(C)C=CC(=O)C(C)(C)C3=C(O)C(=O)[C@@]2(C)C2(C(=O)OC)C(=O)C(C)OC(=O)[C@@]12C` (some centres not stated), the Potency entry with Tov-21-G and with Tov112D was “inactive” in each case.

Take `O=C(Nc1nnc(-c2ccc3c(c2)OCCO3)o1)C1CCCCC1`: the Potency entry in the assay on Tov-21-G and with Tov112D was “inactive” in each case.

Consider `CS/C=C/C(=O)O[C@@H]1CCC2=CC(=O)C(=C(C)C)C[C@]2(C)[C@H]1C`, for which the Potency result in the assay with Tov-21-G and in the assay with Tov112D was “inactive” throughout.

On to `c1cc(NCCc2c[nH]c3ccccc23)cc(Nc2ccncc2)c1`, for which the Potency result in the assay with Tov-21-G and in the assay on Tov112D was “inactive” each time.

With `COc1ccc(-c2c(C)nn3c(NCCN4CCOCC4)cc(C)nc23)cc1OC`, the Potency result in the assay with Tov-21-G and in the assay with Tov112D was “inactive” in each case.

Consider `NC(=O)c1nc(Nc2ccccc2)sc1NC(=O)C1CCCCC1`, for which the Potency entry with Tov-21-G and in the assay on Tov112D was “inactive” throughout.

In the case of `CCO[C@H]1CN(C2CCC(O)(c3ccc4c(c3)OCO4)CC2)C[C@@H]1NC(=O)CNC(=O)c1cccc(C(F)(F)F)c1` (some centres not stated), the Potency result in the assay on Tov-21-G and with Tov112D was “inactive” throughout.

With `COc1cc(/C=C2\CC[C@H]3COC[C@@H](c4cc(F)c(F)c(F)c4)N3C2=O)ccc1-n1cnc(C)c1`, the Potency entry in the assay on Tov-21-G and in the assay on Tov112D was “inactive” each time.

`CC(=O)O[C@@H]1CC[C@@]2(C)[C@H](CC[C@@H]3[C@@H]2C[C@H](OC(C)=O)[C@]2(C)[C@@H](C(C)=O)CC[C@@H]32)C1`: the Potency result in the assay on Tov-21-G and in the assay on Tov112D was “inactive” each time.

With `CC(NC(=O)Cc1cc(F)cc(F)c1)C(=O)NC1C(=O)N(C)c2ccccc2-c2ccccc21` (configuration not stated), the Potency result in the assay with Tov-21-G and in the assay with Tov112D was “inactive” throughout.

As for `CCN(Cc1ccccc1)C(=O)Cn1c(=O)n(C)c2cnc(-c3ccccc3)nc21`, the Potency entry in the assay with Tov-21-G and with Tov112D was “inactive” each time.

Consider `O=c1cc(OCc2ccc(F)cc2)ccn1-c1ccc(OCCN2CCCC2)cc1`, for which the Potency result in the assay with Tov-21-G and with Tov112D was “inactive” throughout.

Turning to `CCc1cc2c(cc1CC)CC(NCC(O)c1ccc(O)c3[nH]c(=O)ccc13)C2` (configuration not stated), the Potency result in the assay on Tov-21-G and in the assay on Tov112D was “inactive” each time.

On to `C[C@@H](c1ccc2nccn2c1)n1nnc2ncc(-c3cnn(C)c3)nc21`, for which the Potency result with Tov-21-G and in the assay with Tov112D was “inactive” each time.

As for `O=C(COc1ccc(C(=O)c2ccccc2)cc1)NC1CCN(Cc2ccccc2)CC1`, the Potency entry in the assay on Tov-21-G and in the assay with Tov112D was “inactive” each time.

(Values after PubChem BioAssay (NCATS).)
